# HP1b chromo inh: blocks HP1-beta chromodomain binding to methylated histone tails | P83916 | AlphaScreen HP1-beta / biotin-H3K9me3 peptide binding | Potency, µM (titrated, usually from 114 µM), usual class: inhibitors | actives 0.56% (n = 390,000) | AID 540317; note: nearly all actives have a fitted effect of over 70% in size
# Target sequence (P83916 whole entry, looked up): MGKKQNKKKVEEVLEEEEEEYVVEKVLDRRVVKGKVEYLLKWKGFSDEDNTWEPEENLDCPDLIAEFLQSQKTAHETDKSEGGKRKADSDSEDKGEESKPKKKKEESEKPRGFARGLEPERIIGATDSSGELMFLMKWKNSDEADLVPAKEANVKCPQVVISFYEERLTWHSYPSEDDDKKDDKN
#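 AlphaScreen: HP1-beta (50 nM) preformed 30 min with biotin-H3(1-18)K9me3 peptide (50 nM) in PBS pH 7.4, 0.01% Tween-20. Compound added for 30 min at RT, then streptavidin donor/nickel chelate acceptor beads (10 ug/mL) for 30 min.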
# JMJD2A Tudor inh: inhibitors of human JMJD2A Tudor domain. O75164. AlphaScreen JMJD2A-Tudor / H3K4me3 peptide binding. Potency, µM (doses to about 114 µM), usual class: inhibitors. actives 4.4% (n = 390,000); note: nearly all actives have a fitted effect of over 50% in size
# G9a block: inhibitors of human histone lysine methyltransferase G9a | actives 8.8% (n = 350,000) | Q96KQ7 | G9a H3K9 monomethylation, AlphaScreen, 2 h | Potency, µM (highest dose often 102 µM), usual class: inhibitors; note: nearly all actives have a fitted effect of over 75% in size
# Target sequence (Q96KQ7 913-1193 limits assumed): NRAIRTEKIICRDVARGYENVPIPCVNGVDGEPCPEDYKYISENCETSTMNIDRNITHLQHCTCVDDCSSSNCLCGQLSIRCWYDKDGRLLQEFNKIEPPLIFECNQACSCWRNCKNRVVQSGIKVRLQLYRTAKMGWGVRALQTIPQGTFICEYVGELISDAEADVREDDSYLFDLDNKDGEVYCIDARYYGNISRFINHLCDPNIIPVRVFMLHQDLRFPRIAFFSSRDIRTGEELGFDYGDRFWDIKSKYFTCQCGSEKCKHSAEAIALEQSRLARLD
#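 Using a bead-based AlphaScreen, monomethylated H3K9 product from 2 h room-temperature reactions (G9a 20 nM, peptide 500 nM, SAM 20 uM) was detected with 0.5 ug/mL rabbit anti-H3K9me1 antibody.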
# PLK1 PBD inh: blocks phosphopeptide binding to human PLK1 polo-box domain; P53350; Plk1 PBD binding of FITC phosphopeptide, fluorescence polarization; Potency, µM, most hits filed as inhibitors; actives 2.8% (n = 360,000); AID 720504; note: series mostly up to about 57 µM; nearly all actives have a fitted effect of over 65% in size
# PI5P4K alpha inh: PI5P4K alpha (human) kinase inhibition; PI5P4Kalpha enzyme, ADP-Glo luminescence, 60 min; stronger effect = lower value; P48426; actives 1.2% (n = 330,000); max response, %; active = max response of -50% or lower; inconclusive = between -30% and -50%; inactive = -30% or higher; note: value at the top dose of about 77 µM
#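 Controls without substrate or without enzyme flank wells where PI5P4Kalpha converts substrate using 5 microM ATP (final). Incubation lasts 60 minutes at room temperature; ADP formed is read by ADP-Glo luminescence.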
# BAZ2B block: blocks human BAZ2B | actives 4.4% (n = 360,000) | Potency, µM (series often up to 114 µM), hits mostly inhibitors | Q9UIF8 | AlphaScreen BAZ2B-H3K14Ac peptide displacement; note: nearly all actives have a fitted effect of over 60% in size
#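 Complex of BAZ2B and biotin-H3K14Ac (50 nM apiece) forms over 30 min at RT, then faces library compounds up to 110 uM for another 30 min; AlphaScreen beads added, 20 min dark incubation, luminescence read.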
# ADP-Glo interf: interferes with ADP-Glo detection without enzyme present. shares compounds with PI5P4K alpha inh. ADP-Glo detection counter-screen, luciferase luminescence, no enzyme. Potency, µM (doses to about 76.9 µM), usual class: inhibitors. 1,100 tested, under 10 active
# TbPYK inh: Trypanosoma brucei pyruvate kinase inhibition, cherry-pick confirmation. shares compounds with PLK1 PBD inh. recombinant TbPYK, Kinase-Glo ATP luminescence. Potency, µM (doses to about 76.9 µM), actives largely listed as inhibitors. actives 67% (n = 890). AID 720569; note: nearly all actives have a fitted effect of over 70% in size
# TbPYK orthogonal: inhibits T. brucei pyruvate kinase in orthogonal ADP-Glo assay; actives 62% (n = 890); AID 720584; Potency, µM (titrated, usually from 76.9 µM), hits mostly inhibitors; recombinant TbPYK, ADP-Glo luminescence, 60 min; shares compounds with PLK1 PBD inh; note: nearly all actives have a fitted effect of over 75% in size
# Numbers stand for hits; n = inactive; u = inconclusive; x = not tested or not shown; [ ] = another dose, or the depositor's remark. Only some compounds are listed: those with a hit (about 12% of all), similar ones and a draw of the others. Unless noted, calls come from the whole dose curve; as a rule, active = well fitted curve in the direction sought with a large enough effect; inconclusive = small, poorly fitted or top-dose-only effect, or another doubt; inactive = no such curve, though single readings can be large; an effect the other way counts as inactive or inconclusive.
SMILES,HP1b chromo inh,JMJD2A Tudor inh,G9a block,PLK1 PBD inh,PI5P4K alpha inh,BAZ2B block,TbPYK inh,TbPYK orthogonal,others
O=C(CN1CCN(c2ccc(O)cc2)CC1)Nc1ccc2c(c1)OCCO2,u,79.4µM,7.94µM,n,n,n,22.4µM,31.6µM,
O=C(CSc1cc([N+](=O)[O-])cc(S(=O)(=O)Cc2ccccc2)c1)NC1CC1,n,n,u,u,n,n,u,25µM,
COc1ccc(/C=N/Nc2nc(NCc3ccco3)nc(Nc3ccc(OC)cc3)n2)cc1,n,n,n,n,n,u,x,x,
CCOCCCNC1=C(Cl)C(=O)c2ccccc2C1=O,17.8µM,12.6µM,x,21.2µM,-93.4,39.8µM,u,u,
COc1ccc(C2C3C=CCC(c4cccc(/C=C/c5ccccc5)c4)C3C(=O)N2Cc2ccccc2)cc1Cl (configuration not stated),n,n,x,x,x,x,x,x,
CC[n+]1c(C)sc2c3ccsc3ccc21,u,56.2µM,1.58µM,n,u,x,0.282µM,0.794µM,
O=c1cc(O)n(-c2ccccc2)c(=S)[nH]1,n,n[11.4 µM],18µM,3.4µM,u,n,u,n,
O=[N+]([O-])c1cc2no[n+]([O-])c2cc1N1CCCCC1,14.1µM,44.7µM,x,2.67µM,-79.6,x,2.24µM,3.55µM,
CCOC(=O)C1=C(N)N(c2ccccc2)C(=O)C1,u,3.55µM,n[12.7 µM],2.99µM,-57.5,n,n,n,ADP-Glo interf=n
CCOC(=O)CN=C1CC(C)(C)CC2=C1Sc1ncnc(N(C)C)c1N2,n,u,4.47µM,n,x,u,20µM,14.1µM,
C[C@H]1CCC/C=C/[C@@H]2C[C@H](O)C[C@H]2[C@H](O)[C@H](S(=O)c2ccc(O)cc2)CC(=O)O1 (some centres not stated),u,39.8µM,x,10.6µM,n,x,17.8µM,12.6µM,
c1cncc(Nc2nc(-c3cccs3)cs2)c1,u,20µM,u,19µM,x,u,n,u,
COc1cccc(NC(=O)C2CC(=O)N(c3ccc(Br)cc3)C2)c1 (configuration not stated),n,n,n,x,x,n,x,x,
CC(=O)NC1=NC(=O)/C(=C/c2cn(C(C)=O)nc2-c2ccccc2)S1,u,22µM,8.9µM,9.5µM,-87,n,u,u,
O=c1cnc2cnc(OCc3ccccc3)nc2n1CCc1ccccc1,x,x,n[12.7 µM],x,x,x,x,x,
O=S(=O)(c1ccccc1)N1CCN(c2nc(-c3ccc(F)cc3)nc3cc(Cl)ccc23)CC1,n,n,x,x,x,x,x,x,
COc1ccc(OC)c(NC(=O)CCN2CCN(c3ccccc3F)CC2)c1,n,n,u,n,n,u,x,x,
COc1ccccc1C(C)NC(=O)CCC(=O)N1CCN(S(=O)(=O)c2ccc(Cl)cc2)CC1 (configuration not stated),n,n,x,n,n,x,x,x,
O=C(Oc1ccccc1)N1CCC[C@@]2(CCN(c3ccccc3)C2)C1,x,x,n[12.7 µM],x,x,x,x,x,
Cc1ccccc1S(=O)(=O)Cc1ccc(C(=O)NCc2ccccc2)o1,n,n,n,n,n,n,x,x,
CC1(C(=O)NCc2ccccc2)CSCC(=O)N1CC(F)(F)F (configuration not stated),x,x,x,n,n,x,x,x,
CSc1ccccc1OCc1cc(C(=O)N(C)Cc2ccc(C)o2)no1,n,n,50.1µM,n,n,n,u,u,
O=C(c1ccccc1)c1ccc2nc(-c3ccco3)c(-c3ccco3)nc2c1,15.8µM,12.6µM,3.16µM,7.52µM,-99.6,14.1µM,u,u,ADP-Glo interf=n
CCCCSc1nnc2n(-c3ccc(OC)cc3)c(=O)c3c4c(sc3n12)COC(C(C)C)C4 (configuration not stated),n,n,n,x,x,n,x,x,
O=C(CNCc1ccccc1)Nc1ccc(Cl)cc1,n,n,n,n,n,n,x,x,
SMILES,HP1b chromo inh,JMJD2A Tudor inh,G9a block,PLK1 PBD inh,PI5P4K alpha inh,BAZ2B block,TbPYK inh,TbPYK orthogonal,others
CCN(CC)CCN(C(=O)c1ccc2ncsc2c1)c1nc2cc3c(cc2s1)OCO3,n,50.1µM,x,n,u,39.8µM,15.8µM,15.8µM,
Cc1ccc(S(=O)(=O)N2CCN(C(=O)c3ccc(N4CCCC4)c([N+](=O)[O-])c3)CC2)cc1,n,u,n[12.7 µM],n,n,u,x,x,
Nc1ccc(-n2nnnc2CN2CCOCC2)cc1,n,n,n,n,n,n,x,x,
COc1ccc(OCC(=O)N2CCN(C(=O)c3cccc(OC)c3)CC2)cc1,n,n,n,x,x,n,x,x,
Cc1ccc(NC(=O)CN(C)C(=O)COc2ccc(C(=O)c3ccc(F)cc3)cc2)cc1,n,n,u,n,n,n,x,x,ADP-Glo interf=n
Cc1ccc(-c2nc(N)s[n+]2-c2ccccc2)cc1,u,28.2µM,5.01µM,3.77µM,-80.0,n,2.24µM,6.31µM,
COc1ccc(S(=O)(=O)n2c([N+](=O)[O-])cnc2C)c(C)c1C,n,n,x,n,n,u,x,x,
Clc1cnc(Nc2cccnc2)c(Cl)c1,n,n,n,n,n,n,x,x,
COCCCNC(=O)c1cc2cc(Br)ccc2oc1=O,n,n,n,n,n,n,x,x,
COC(=O)/C(=N\Nc1ccccc1)Sc1nnc(-c2ccc(OC)cc2)n1C,n,u,5.01µM,n,n,n,17.8µM,17.8µM,
CC1(C(=O)NS(=O)(=O)Cc2cccc(Cl)c2)CCN1C(=O)c1cccc(F)c1 (configuration not stated),x,x,x,n,n,x,x,x,
C[C@]12CCC3c4ccc(O)cc4CCC3C1CCC2OC(=O)CCC1CCCC1 (some centres not stated),x,x,n[2.33 µM],x,x,x,x,x,
CC(=O)c1cccc(S(=O)(=O)NCCc2csc3nc(-c4ccc(F)cc4)nn23)c1,n,n,n,x,x,n,x,x,
Clc1nssc1=Nc1ccc(Br)cc1,31.6µM,25.1µM,3.16µM,2.12µM,-56.7,22.4µM,8.91µM,11.2µM,
COc1cc(N=c2ssnc2Cl)cc(OC)c1,n,28.2µM,u,1.68µM,-79.1,44.7µM,3.98µM,5.01µM,
CNc1nc(-c2ccccc2)[n+](-c2ccc(C)cc2)s1,11.2µM,20µM,1.41µM,1.5µM,-99.1,7.94µM,1µM,1.78µM,
COc1ccc(NC(=O)c2cn(CC(C)C)c(=O)c3cc(OC)c(OC)cc23)cc1Cl,n,n,n,x,x,n,x,x,
COc1cccc(NC(=O)N2CCN3CCCCC3C2)c1 (configuration not stated),n,n,n,x,x,n,x,x,
NC(=O)[C@@H]1CC2(CC(c3cccc(NC(=O)COc4ccc(Cl)cc4)c3)=NO2)CN1C(=O)COc1ccc(Cl)cc1 (some centres not stated),n,n,n[12.7 µM],n,n,n,x,x,ADP-Glo interf=n
COc1ccc(Br)cc1C(=O)Nc1cccc(NC(=O)c2ccco2)c1,n,n,n,n,n,n,x,x,ADP-Glo interf=n
CC1=CC(=NOS(=O)(=O)c2ccc(C)cc2)CC(C)(C)C1,x,x,x,n,n,x,x,x,
O=C(NCc1ccco1)c1cc2ccc(O)cc2oc1=O,n,n,n,n,-80.7,56.2µM,20µM,n,ADP-Glo interf=u
Cc1ccc(-c2csc3ncnc(NCCC(=O)O)c23)cc1C,n,n,n,n,x,n,x,x,ADP-Glo interf=n
COc1ccc(NCC(=O)N/N=C/c2ccc3c(c2)OCCO3)cc1,n,u,u,n,n,u,x,x,

# Screens from PubChem BioAssay.
